Measured values taken from PubChem BioAssay AID1903 (Southern Research Specialized Biocontainment Screening …, 2009).
Screen size: about 310,000 compounds; about 1,200 (0.39%) were called active. How the calls were made is not given here. Not all results are given here. Entries with a potency or affinity are not part of this list.

What follows are compounds tested against Large T antigen (Simian virus 40) (UniProt P03070) (assay: SV40 large T antigen inhibitors, biochemical (AID 1903)). Settings: SV40 large T antigen ATPase/helicase inhibition assay; at 20 µM; stronger effect = higher value.
Large T antigen (Simian virus 40), sequence (P03070 whole entry, looked up): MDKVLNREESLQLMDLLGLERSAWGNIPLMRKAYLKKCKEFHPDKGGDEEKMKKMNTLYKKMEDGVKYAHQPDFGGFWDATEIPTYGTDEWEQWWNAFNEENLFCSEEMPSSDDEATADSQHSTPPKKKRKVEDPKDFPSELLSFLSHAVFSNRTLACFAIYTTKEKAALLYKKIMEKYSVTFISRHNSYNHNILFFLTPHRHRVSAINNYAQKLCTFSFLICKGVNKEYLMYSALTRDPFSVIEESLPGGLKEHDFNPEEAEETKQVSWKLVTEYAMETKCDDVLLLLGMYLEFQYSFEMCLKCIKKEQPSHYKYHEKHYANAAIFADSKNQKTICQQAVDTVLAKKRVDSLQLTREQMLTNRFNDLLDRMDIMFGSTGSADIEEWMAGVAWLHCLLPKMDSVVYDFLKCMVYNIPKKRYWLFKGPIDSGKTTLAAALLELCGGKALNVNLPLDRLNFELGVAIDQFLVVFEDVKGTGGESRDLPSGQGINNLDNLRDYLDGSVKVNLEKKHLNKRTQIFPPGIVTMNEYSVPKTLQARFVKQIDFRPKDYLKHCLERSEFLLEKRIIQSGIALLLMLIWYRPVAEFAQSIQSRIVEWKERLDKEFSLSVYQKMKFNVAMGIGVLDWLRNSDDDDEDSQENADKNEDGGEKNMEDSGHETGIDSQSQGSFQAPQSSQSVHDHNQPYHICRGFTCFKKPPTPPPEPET

inhibition, inactive:
COc1ccc(-c2nn(-c3ccccc3)cc2/C=C/C(=O)O)cc1[N+](=O)[O-] 18.4%
C#CCOCCOCCOCCNc1nc(N2CCN(C(=O)[C@H]([C@@H](C)CC)n3cc([C@@H](N)CC(C)C)nn3)CC2)nc(N2CCN(C(=O)[C@H]([C@@H](C)CC)n3cc([C@@H](N)CC(C)C)nn3)CC2)n1 3.81%
CC(C)c1ccc(NC(=O)CSc2ncccc2C(=O)Oc2cccc([N+](=O)[O-])c2)cc1 16.9%
CCc1cc2c3c([nH]c2cc1S(=O)(=O)N1CCC2(CC1)OCCO2)CCCC3=O -0.36%
CCN(C(=O)Cn1cnc2c(nc3n2CCCCC3)c1=O)c1cccc(Cl)c1 18.9%
C#CCn1c(=NC(=O)c2cc(-c3cccs3)nc3ccccc23)sc2cc(S(N)(=O)=O)ccc21 8.04%
O=C(O)C1CCCCC1C(=O)Nc1ccc(OCc2ccccc2)cc1 (stereo not given) 9.44%
COc1cc(/C=C/c2nc3ccccc3c(=O)[nH]2)cc(Br)c1O -2.29%
CCOC(=O)c1[nH]c2ccccc2c1NC(=O)CC(C)(C)C -0.46%
O=C(O)CCC(=O)Nc1ccc(Cc2ccc(NC(=O)CCC(=O)O)cc2)cc1 5.94%
O=C(O)CCC(=O)Nc1ccc(F)cc1 12.5%
CC1CCCC(NC(=O)C2CCN(S(=O)(=O)c3cnc[nH]3)CC2)C1C (stereo not given) 10.4%
COc1ccccc1N1CCN(S(=O)(=O)c2cc(C(F)(F)F)cc(C(F)(F)F)c2)CC1 4.92%
CCOC(=O)C1(C)NC(c2ccc(O)cc2)C2C(=O)N(c3ccccc3)C(=O)C21 (stereo not given) 2.88%
O=C(Nc1ccc2nc(-c3cccs3)c(-c3cccs3)nc2c1)NC1CC1 -4.56%
O=C(NCCO)Nc1ccc2nc(-c3ccco3)c(-c3ccco3)nc2c1 52.6%
O=[N+]([O-])c1ccc(/C=N/N2CCN(Cc3ccccc3)CC2)cc1 8.88%
CN(C)c1ccc(/C=N/N2C(=O)c3ccccc3C2=O)cc1 21.5%
O=C1NN(c2ccc(F)cc2)C(=O)/C1=C\c1cnn(-c2ccccc2)c1 2.23%
CCOC(=O)/C=C/c1cnn(-c2ccccc2)c1 -1.48%
Cc1ccccc1N1C(=O)c2cccc3cccc(c23)C1=O 4.81%
CCN(CC)c1ccc(C=O)c(OC)c1 11.8%
CCN(CC)c1ccc(C(=O)N/N=C/c2ccc(OC)cc2OC)cc1 0.86%
COCCNC(=O)CN1CCC(NC(=O)Nc2ccc(C(F)(F)F)cc2)CC1 27.4%
Cc1cc(C)nc(NNC2=CC(=[N+]3CCCCC3)CC(C)(C)C2)n1 3.95%
CNC(=O)COC(=O)CNC(=O)c1cc(Cl)cc([N+](=O)[O-])c1 6.1%
C=CCn1c(SCc2cccc(OC)c2)nnc1-c1ccncc1 5.97%
CCc1ccc(C2CC(c3ccc(Cl)cc3)=NNC2=O)cc1 (stereo not given) -1.48%
COc1ccccc1N1CCN(c2nccc(C)n2)CC1 11.9%
Cc1ccnc(N2C3CCC2CC(O)(c2ccccc2)C3)n1 (stereo not given) 2.55%
O=c1c2ccccc2c(C=Nc2ccccc2O)c(O)n1-c1nccs1 15.8%
O=C1CCCN1c1nccs1 4.21%
O=C(NCCc1c[nH]c2ccccc12)C1CCN(S(=O)(=O)c2ccccc2F)CC1 10.5%
COc1ccc(S(=O)(=O)Cc2ccc(C(=O)NCc3ccccc3)o2)cc1 7.39%
Cc1c([N+](=O)[O-])cc(S(=O)(=O)Nc2ccncc2)cc1[N+](=O)[O-] 1.66%
COc1ccc(/C=C/CN2CCN(Cc3ccc(F)cc3)C(CCO)C2)cc1 (stereo not given) 10.1%
O=C1N/C(=C/c2ccc(N3CCCC3)cc2)C(=O)N1c1ccccc1 1.12%
O=C1S/C(=C\C=C\c2ccco2)C(=O)N1c1ccccc1 20.3%
CCOC(=O)C1=C(C)N(c2ccc(C)c(C)c2)C(=O)/C1=C\c1ccco1 7.58%
O=C1/C(=C\c2ccco2)SC(=S)N1c1ccccc1 21.4%
O=C1NC(=O)N(c2ccccc2)C1=O 28.5%
COC(=O)C1=C(C)N(c2ccc(C)c(C)c2)/C(=C/c2ccco2)C1=O 13.5%
O=C1NC(=S)N/C1=C/C=C/c1ccccc1 -22.6%
Nc1ccc2c3c(cccc13)C(=O)N(c1ccccc1)C2=O 6.29%
O=C(OCc1ccccc1)N1CCOCCN(C(=O)OCc2ccccc2)CCOCC1 0.08%
c1ccc(N2CCN(c3nc(-c4cccs4)nc4ccccc34)CC2)cc1 17.6%
COC(=O)c1cccc(C(=O)N2CCCC(C(=O)c3ccccc3OC)C2)c1 (stereo not given) 2.9%
Cc1ccccc1CCNC(=O)Cn1ccc2cc(S(=O)(=O)N3CCCC3)ccc21 11.1%
CCN(Cc1ccccc1)C(=O)CCS(=O)(=O)c1ccc2c(c1)NC(=O)CO2 6.63%
COc1ccc(/C=N/NC(=O)C(C)n2nnc3ccccc32)cc1OC (stereo not given) -3.35%
COc1cccc(/C=N\NC(=O)Cn2nnc3ccccc32)c1O 34.8%
COc1cc(Cn2nnc3ccccc32)cc(Br)c1O 29.6%
CN(C)c1ccc(/C=N/NC(=O)Cn2nnc3ccccc32)cc1 14.7%
COc1cccc(/C=N/NC(=O)CCn2nnc3ccccc32)c1 9.43%
COc1ccc(/C=N/NC(=O)CCn2nnc3ccccc32)cc1 3.72%
COc1cccc(/C=N/NC(=O)C(C)n2nnc3ccccc32)c1 (stereo not given) 23.4%
COc1ccc(Cn2nnc3ccccc32)cc1 0.77%
O=C(Cn1ccc2ccccc2c1=O)NCC(=O)N1CCN(c2ccccc2F)CC1 5.42%
CC(=O)Nc1ccccc1OC(C)C(=O)N1CC(C)CC(C)C1 (stereo not given) 2.89%
CCOc1ccc(NC(=O)N2CCC(n3nnc4cc(C)ccc43)CC2)cc1 -5.9%
Cn1c(=O)cc(SCC(=O)Nc2ccccn2)c2ccccc21 18.7%
COC(=O)c1ccccc1NC(=O)N1CCN(S(C)(=O)=O)CC1 5.14%
CCNC(=S)N(CCc1ccccc1C)Cc1cc2cc(OC)c(OC)cc2[nH]c1=O 2.57%
COc1ccc(N(CC(=O)NCc2ccc(F)cc2)C(=O)c2snc(C(N)=O)c2N)cc1OC 5.71%
CSc1ccc(C#N)cc1NC(=O)c1cccnc1Cl 1.02%
C/C(=N\NC(=O)Cn1ccc(C(F)(F)F)n1)c1ccc(N2CCOCC2)cc1 5.06%
CCOc1cc(/C=N/NC(=O)CCn2nc(C)cc2C)ccc1O 33.9%
COc1ccc(/C=N/NC(=O)CCn2nc(C)cc2C)cc1O 32.7%
COc1ccc(/C=N/NC(=O)Cn2nnc3ccccc32)cc1OC 9.9%
COc1cc(/C=N/NC(=O)CCn2c3ccccc3c3ccccc32)ccc1O 13.3%
COc1ccc(O)c(/C=N\NC(=O)CCn2nnc3ccccc32)c1 9.4%
COc1cc(/C=N\NC(=O)Cn2nnc3ccccc32)cc(OC)c1OC 4.84%
COc1ccc(/C=N/NC(=O)CCc2c(C)n[nH]c2C)cc1O 33.9%
COc1ccc(/C=N/NC(=O)CCc2c(C)n[nH]c2C)cc1OC 0.79%
CC1CCCN(C(=O)N2c3ccccc3Sc3ccccc32)C1 (stereo not given) 6.24%
CCOC(=O)c1c(-c2ccccc2)csc1NC(=O)c1ccc(S(=O)(=O)N2CCOCC2)cc1 11.2%
C=CCn1c(COc2ccc(Cl)cc2)nnc1SCC(=O)Nc1ccc(S(N)(=O)=O)cc1 -7.84%
COc1cccc2cc(-c3nnc(-c4ccccc4)o3)c(=O)oc12 3.9%
COC(CN(C)C(C(=O)NC1CCCCC1)c1ccccc1)OC (stereo not given) -3.44%
Cc1cc(C)cc(NC(=O)Nn2cnnc2)c1 14.3%
CCCCN(Cc1ccccc1)C(=O)CCN1C(=O)C2C3C=CC(C3)C2C1=O (stereo not given) 8.63%
Cc1cc([N+](=O)[O-])ccc1NC(=O)c1cncc(Br)c1 12.5%
COC(=O)c1ccc(S(=O)(=O)c2ccc(Cl)cc2)c(N)c1 13.4%
COC(=O)c1ccc(C(=O)NC2CCSc3ccccc32)cc1 (stereo not given) 6.81%
CC(C)CCN1CCN=C1Nc1ccccc1 0.58%
Cn1c(SCc2ccc([N+](=O)[O-])cc2)nc2c(c1=O)SCC2 3.17%
CC(C)c1ccc2nc(N)sc2c1 8.35%
c1ccc2sc(N3CCOCC3)nc2c1 20.2%
Nc1nc2ccc(S(=O)(=O)c3ccc4nc(N)sc4c3)cc2s1 10.5%
Fc1ccc2nc(N3CCOCC3)sc2c1 -1.3%
CC(Sc1nc2c(c(=O)[nH]1)CCCC2)C(=O)Nc1ccccc1C#N (stereo not given) 6.43%
O=C(N/N=C/c1cnc(N2CCOCC2)s1)c1ccccc1 11.5%
O=C(COc1ccccc1)NCC(=O)NC1=NCCS1 3.88%
COc1cc(/C=C/C(=O)OCC(=O)N(C)C2CCS(=O)(=O)C2)ccc1OC(F)F (stereo not given) -1.47%
COc1cc(/C=C/C(=O)OCC(=O)NC2CCS(=O)(=O)C2)ccc1O (stereo not given) 34%
